Reference: PubChem BioAssay AID1520 (The Scripps Research Institute Molecular Screening Center, 2009)
The other results are listed elsewhere or left out. Values without a mark were called inactive. Activity calls are given as the source filed them.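 The calls were made as follows: active = cell growth inhibition above the hit limit set in the earlier mutant JAK2 cell screen (cut at about 27% in these data); inactive = the rest.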

Test: growth loss in parental Ba/F3 cells – cell-based, murine pro-B, CellTiter-Glo luminescence, counter-screen for JAK2V617F inhibitor project (AID 1520);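 also: plate controls were DMSO-treated cells for no effect and JAK Inhibitor I control wells for full effect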
Conditions: Ba/F3 parental viability, at 5.6 µM, hits give high values, cells kept alive by added IL-3

O=C(CCl)Nc1ccc(Sc2ccc(NC(=O)CCl)cc2)cc1
inhibition: 47.3% (active)

COc1cc(OC)cc(C(=O)N[C@H](C(=O)Nc2nc3ccccc3[nH]2)C(C)C)c1
inhibition: 86% (active)

COc1ccccc1N1CCN(Cc2ccc(OC)c3ccccc23)CC1
inhibition: -5.1%

CCCc1nc2ccccc2c(=O)n1/N=C/c1ccc(O)c(O)c1
inhibition: 1.92%

CN(Cc1ccc2nsnc2c1)Cc1nc(Cc2cccc(F)c2)no1
inhibition: -7.97%

Cc1cccc(NC(=O)c2ccc([N+](=O)[O-])o2)c1
inhibition: 10.6%

COc1cc(OC)c(C(=O)NC2CCCCCC2)cc1OC
inhibition: -5.51%

Cn1c(CCN2CCCCCC2)nc2cc(NC(=O)Nc3ccccc3)ccc21
inhibition: -5%

CCCn1c(NC(=O)C23CC4CC(CC(O)(C4)C2)C3)nc2ccccc21
inhibition: -7.65%

Cc1ccc(NC(=S)N(CCCN2CCC(C)CC2)Cc2ccco2)cc1
inhibition: 28.7% (active)

O=C(CCl)N(Cc1cccc([N+](=O)[O-])c1)c1cccc(Cl)c1
inhibition: 87.5% (active)

COc1ccc(OC)c(Nc2nc(-c3ccc(O)c(O)c3)cs2)c1
inhibition: 72.9% (active)

N#C/C=C\Oc1ccc(Cl)cc1N
inhibition: -2.4%

CCC1CCCCN1CCCNC(=O)c1cc2c(Cl)nc3ccccc3c2s1 (stereo not drawn)
inhibition: 0.54%

CSCC(=O)N1CCCC(C(=O)c2cc(F)ccc2F)C1 (stereo not drawn)
inhibition: -3.79%

COc1ccc(Cc2nnc(N/N=C/c3ccccc3O)[nH]c2=O)cc1OC
inhibition: 85.6% (active)

c1ccc2c(c1)CSc1sccc1C2=C1CCNCC1
inhibition: 0.77%

Cc1ccc(C2=NN(C)c3nc4ccccc4n3C2)cc1
inhibition: -0.44%

Cc1ccc(S(=O)(=O)C2(S(=O)(=O)c3ccc(C)cc3)CCCC2)cc1
inhibition: 32.1% (active)

CCn1c(/C=C/c2ccc([N+](=O)[O-])o2)nc2ccccc2c1=O
inhibition: 106% (active)

COc1ccc(-c2csc(Nc3ccc(O)cc3)n2)cc1
inhibition: 63% (active)

O=c1oc2ccccc2cc1-c1cn(-c2ccccc2)c(=S)[nH]1
inhibition: 50% (active)

Oc1ccc(/C=N/Nc2ccc(C(F)(F)F)cn2)cc1O
inhibition: 76.2% (active)
